Screening results deposited in PubChem BioAssay by The Scripps Research Institute Molecular Screening Center.
This is a sample that favours compounds with a hit; in the whole collection about 2.9% have one here.
pPAFAH inh – pPAFAH enzyme inhibitors, primary screen, biochemical, fluorescence polarization, human; 1.5% of 330,000 active; AID 463082, 2010; Platelet-activating factor acetylhydrolase (Homo sapiens), Q13093; recombinant pPAFAH, FP-rhodamine probe fluorescence polarization; inhibition, % at 3.39 µM;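 active means inhibition above the mean inhibition across the screen plus 3 SD, cut at about 25% in these data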;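 further: inhibitors block binding of the rhodamine activity-based probe so polarization drops; 0% = enzyme with DMSO and 100% = wells lacking pPAFAH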
PAFAH1B3 FP inh – PAFAH1B3 enzyme inhibitors, primary screen, biochemical, fluorescence polarization, human; Platelet-activating factor acetylhydrolase IB subunit alpha1 (Homo sapiens), Q15102; recombinant PAFAH1B3, FP-rhodamine probe; inhibition, % at 3.39 µM; 0.28% of 340,000 active; AID 492972, 2010;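 active means inhibition above the screen-wide average of all tested compounds plus 3 SD, cut at about 25% in these data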;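 further: 0% = enzyme with DMSO only and 100% = wells lacking PAFAH1B3 protein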
LYPLA2 counter – LYPLA2 inhibitors, primary screen, counter-screen for PME1 inhibitor project, biochemical, fluorescence polarization, FP-Rh probe ABPP. recombinant LYPLA2. Acyl-protein thioesterase 2 (Homo sapiens), O95372. AID 2177, 2009. inhibition, % at 5.9 µM. 0.38% of 320,000 active;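 active means inhibition above the screen-wide mean plus 3 SD, limit set per campaign, cut at about 26% in these data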;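 further: 0% = LYPLA2 with DMSO and 100% = wells lacking LYPLA2 enzyme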
PAFAH1B2 FP inh – PAFAH1B2 enzyme inhibitors, primary screen, biochemical, fluorescence polarization, human; recombinant PAFAH1B2, FP-rhodamine activity probe; AID 492953, 2010; 1.2% of 340,000 active; Platelet-activating factor acetylhydrolase IB subunit alpha2 (Homo sapiens), P68402; inhibition, % at 3.39 µM;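 active means inhibition above the mean of all tested compounds plus 3 SD, cut at about 24% in these data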;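 further: 0% = enzyme with DMSO and 100% = wells lacking PAFAH1B2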
Target sequence (P68402 whole entry, looked up): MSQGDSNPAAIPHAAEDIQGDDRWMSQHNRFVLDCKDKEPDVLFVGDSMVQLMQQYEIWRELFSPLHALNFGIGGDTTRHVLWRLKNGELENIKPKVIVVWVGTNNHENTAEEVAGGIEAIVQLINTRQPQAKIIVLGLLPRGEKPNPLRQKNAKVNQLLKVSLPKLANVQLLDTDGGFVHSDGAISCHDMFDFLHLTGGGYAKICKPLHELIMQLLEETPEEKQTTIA
PAFAH2 FP inh – PAFAH2 enzyme inhibitors, primary screen, biochemical, fluorescence polarization, human; Platelet-activating factor acetylhydrolase 2, cytoplasmic (Homo sapiens), Q99487; recombinant PAFAH2, FP-rhodamine activity probe; inhibition, % at 3.39 µM; 0.99% of 340,000 active;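 active means inhibition above the mean over all tested compounds plus 3 SD, cut at about 30% in these data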;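 further: inhibitors block probe labeling of enzyme so polarization drops; 0% = enzyme with DMSO and 100% = wells lacking PAFAH2 protein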
LYPLA1 inh – LYPLA1 inhibitors, primary screen, counter-screen for PME1 inhibitor project, biochemical, fluorescence polarization, FP-Rh probe ABPP. Acyl-protein thioesterase 1 (Homo sapiens), O75608. recombinant LYPLA1. inhibition, % at 5.9 µM. 0.16% of 320,000 active;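 active means inhibition above the mean of all tested compounds plus 3 SD, set per campaign, cut at about 14% in these data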;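 further: inhibitors block serine hydrolase probe labeling of LYPLA1 so polarization falls; 0% = enzyme with DMSO and 100% = wells lacking LYPLA1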
Target sequence (O75608 whole entry, looked up): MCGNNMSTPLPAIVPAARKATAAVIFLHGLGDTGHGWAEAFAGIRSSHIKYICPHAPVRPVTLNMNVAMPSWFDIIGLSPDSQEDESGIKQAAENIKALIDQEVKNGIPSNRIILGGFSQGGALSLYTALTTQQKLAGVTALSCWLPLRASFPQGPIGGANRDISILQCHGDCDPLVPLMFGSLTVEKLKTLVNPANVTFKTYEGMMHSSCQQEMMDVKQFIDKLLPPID
An asterisk follows results filed as active; . = not tested or not shown.

SMILES	pPAFAH inh	PAFAH1B3 FP inh	LYPLA2 counter	PAFAH1B2 FP inh	PAFAH2 FP inh	LYPLA1 inh
COc1ccc(C(CNC(=O)c2cccc(S(=O)(=O)N3CCCc4ccccc43)c2)N(C)C)cc1 (stereo unspecified)	.	5	.	-2	2	.
COC(=O)C1C2CC3c4[nH]c5cc(OC)ccc5c4CCN3CC2CC(O)C1OC (stereo unspecified)	.	7	.	-1	-3	.
O=C1CC(/C=C/c2ccco2)=Nc2ccccc2N1	26*	10	-3	6	7	-8
Cc1ccc(-c2cc3ccccc3nc2N2CCOCC2)cc1	26*	.	-2	.	.	-2
O=C(Nc1ccc(Cl)cc1)N1CCN(Cc2ccc3c(c2)OCO3)CC1	8	1	8	0	-4	3
O=C(O)c1ccccc1NS(=O)(=O)c1ccc(N/N=C/c2ccc(O)c(O)c2)c([N+](=O)[O-])c1	.	58*	.	59*	72*	.
CCOc1ccc(N(CC(=O)NCCSCc2ccccc2)S(C)(=O)=O)cc1	17	-2	3	4	3	1
CCCn1cnc2cc(NCc3ccc(Br)cc3)ccc21	10	6	3	37*	1	0
COc1cc(-c2nc(-c3ccccc3)c(-c3cccs3)[nH]2)cc(OC)c1O	32*	15	3	17	20	5
CCOc1cccc(CNc2ccc(O)cc2)c1OCc1ccc(Cl)cc1Cl	31*	16	11	10	4	-1
Cc1ccc(C)c(S(=O)(=O)N2CCN(C(=O)CCNS(=O)(=O)c3ccc(C)c(C)c3)CC2)c1	27*	6	6	3	6	2
COc1cc(OC)cc(C(=O)OCC(=O)Nc2cccc(S(=O)(=O)NC3=NCCCCC3)c2)c1	2	8	.	8	-7	.
O=C(Nc1nc(-c2ccco2)c(-c2ccco2)s1)c1cnccn1	33*	.	-4	.	.	-3
CCOc1ccc(/C=N/NC(=O)CN2CCCCCCC2)cc1	4	0	-2	2	12	3
O=C(O)c1ccc(N2N=C(c3ccccc3)CC2c2ccccc2)cc1 (stereo unspecified)	32*	-7	-4	-2	2	-2
COc1ccc([N+](=O)[O-])cc1N(CC(=O)NCCSc1ccc(C)cc1)S(C)(=O)=O	-7	4	-3	31*	8	-1
COc1ccc(/C=C/C(=O)CC(O)(c2ccccc2)C(F)(F)F)cc1 (stereo unspecified)	-4	10	2	26*	10	-5
O=C(c1cccnc1)N1CCN(S(=O)(=O)c2cccc(Cl)c2)CC1	.	3	.	2	-1	.
CCOc1ccc(OCCC(=O)OCC(=O)Nc2ccc(Cl)cn2)cc1	25*	2	-6	2	1	3
CCN(CC)S(=O)(=O)c1ccc(NN=c2c(=O)c3ccccc3c2=O)cc1	6	3	-1	1	1	-2
CCOC(=O)N1CCN(C(=O)CN(Cc2ccc(Cl)cc2)S(=O)(=O)c2ccccc2)CC1	-5	3	-3	5	-1	-2
CCCC(=O)Nc1ccc(N2CCN(C(=O)CCC)CC2)cc1	-2	0	2	2	-8	1
CCOC(=O)Cn1c(=O)oc2cc(S(=O)(=O)Nc3c(C)cc(C)cc3C)ccc21	25*	6	0	-1	5	0
CCOc1ccc(N2CC(C(=O)OCC(=O)NCc3ccccc3)CC2=O)cc1 (stereo unspecified)	27*	-5	7	-3	-2	3
CC1=C(C(=O)N(C)C)C(c2ccc(Cl)c(Cl)c2)NC(=O)N1 (stereo unspecified)	-2	6	-7	0	3	-1
SMILES	pPAFAH inh	PAFAH1B3 FP inh	LYPLA2 counter	PAFAH1B2 FP inh	PAFAH2 FP inh	LYPLA1 inh
COC(=O)CCC(=O)NC1CC(C)(C)Cc2c1cnn2-c1ccc(F)cc1 (stereo unspecified)	-3	-3	2	-3	2	2
CCCCNc1c(-c2ccc(OC)c(SC3CCCCC3)c2)nc2cnccn12	33*	7	2	8	-3	-5
CCC(C)c1ccccc1NC(=S)NC(=O)c1ccco1 (stereo unspecified)	6	0	-3	0	4	4
CCN(CC)S(=O)(=O)c1cc(C(=O)OCC(=O)Nc2c(F)cccc2F)ccc1F	32*	7	8	0	29	-1
O=C(Nc1ccc(S(=O)(=O)Nc2nccs2)cc1)c1nn(-c2ccc(F)cc2)ccc1=O	26*	7	0	1	24	-1
N#C/C(=C\c1ccc(N2CCOCC2)o1)C(=O)NC1CCCCC1	-2	3	7	24*	2	-2
Cc1ccc(N2CSC3=C(C#N)C(c4cccs4)CC(=O)N3C2)cc1 (stereo unspecified)	25*	12	-7	3	12	-4
CC(Sc1ccc(Br)cc1)C(N)=O (stereo unspecified)	5	4	1	37*	6	-4
Cc1nc2ccc(S(=O)(=O)NCC(=O)NCc3ccc4c(c3)OCO4)cc2s1	6	4	5	6	13	-1
COc1ccc(C/C(C)=N/NC(=S)Nc2ccc(C)c(C)c2)cc1	-5	6	3	0	-9	2
CC(CCc1ccccc1)NS(=O)(=O)c1ccccc1 (stereo unspecified)	16	8	2	33*	4	-1
COC(=O)c1ccc(OC(=O)c2ccco2)cc1	1	0	0	5	0	-1
N/C(=N\OC(=O)Cc1ccccc1[N+](=O)[O-])c1cccc(Br)c1	12	6	13	5	2	0
O=Cc1c(N2CCN(CCO)CC2)nc2ccccn2c1=O	3	1	-7	8	-10	-4
CC12CC3CC(C)(C1)CC(C(=O)NNC(=O)c1ccncc1)(C3)C2	3	12	7	25*	8	1
COc1cc(C(=O)Nc2cc(Cl)ccc2-n2cncn2)ccc1OC(F)F	5	-8	1	-1	0	1
CCn1c(SCC(=O)Nc2nc(C)cs2)nnc1-c1ccco1	3	3	10	-3	-9	1
CC1CCCN(C(=O)c2ccc3c(c2)OCCO3)C1 (stereo unspecified)	5	5	1	4	5	-1
C=C1CCC[C@]2(C)C[C@H]3OC(=O)C(CNC(C)(CO)CO)[C@H]3CC12 (stereo partly specified)	3	-1	5	28*	33*	-3
